Only a selection was taken, and hits are over-represented in it overall.
Pf Dd2 growth: qHTS Primary assay for Inhibitors of Plasmodium falciparum Dd2 growth in vitro; Potency, µM (series often up to 28.9 µM), without a hit: at the top dose activity, negative = inhibition, hits mostly inhibitors; hit rate 4.3% among 120,000; P. falciparum Dd2 growth, SYBR Green, 72 h; active = well fitted inhibition curve with a large enough effect;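 note: plate controls were DMSO vehicle for no effect and reference drug for full effect; nearly all actives have a fitted effect of over 65% in size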
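Infected erythrocytes (Dd2, 0.3% parasitemia, 2.5% hematocrit final) are added to compound in RPMI-1640/Albumax II medium, grown 72 h at 37C in low oxygen, then lysed with saponin/Triton-X containing SYBR Green and read by fluorescence.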
An asterisk follows results filed as active; i = inactive; [ ] = another dose, or the depositor's remark. Potency is the fitted concentration of half-maximal effect.

SMILES | Pf Dd2 growth
O=[S+]1([O-])NC2(CCN(CC3CCCCC3)C2)CNc2ccccc21 (configuration not stated) | -11%
Cc1cc(C)c2c(c1)NC(=O)C2(O)c1c[nH]c2ccccc12 (configuration not stated) | 4%
CC(C)CCN1CC[C@@H]2OCC(=O)N(Cc3c[nH]c4ccccc34)[C@H]2CC1 | i
CCNc1nc2c(c(=O)n(C)c(=O)n2C)n1CC(O)COc1ccccc1 (configuration not stated) | -14%
CCCN1CCN(CCCNC(=O)C(CC)n2nc(C)n3c(cc4occc43)c2=O)CC1 (configuration not stated) | 19%
COc1cccc(N2C(=O)NC(=NC3CCCC3)C23CCCN(C(=O)c2ccc(C)cc2)C3)c1 (configuration not stated) | 20%
Cc1ccc(N2CCN(c3nc4c(c(=O)[nH]3)CCNC4)CC2)cc1 | 7%
Cc1cccc(C(=O)N2CCCC(CO)CCNC(=O)CC2)c1 (configuration not stated) | i
O=C(c1ccc2c(c1)N(Cc1ccccc1Cl)C(=O)c1ccccc1S2)N1CCCC1 | i
CCc1cccc(NC(=O)Cn2cc(C(=O)c3ccncc3)c(=O)c3cc(C)c(C)cc32)c1 | 10µM*
CN(Cc1cnccn1)C(=O)c1csc2nc(-c3cccc(C(F)(F)F)c3)cn12 | i
O=C(NCc1ccccc1)C1CCC(CNS(=O)(=O)c2ccc(Br)s2)CC1 (configuration not stated) | -1%
CCCCS(=O)(=O)N1CCC(CC(=O)NCc2ccccc2)C1 (configuration not stated) | 25%
COc1cc2c(cc1OC)C(CNC(=O)c1ccccc1)N(C(=O)Nc1ccccc1F)CC2 (configuration not stated) | i
CN(C)C(=O)c1n[nH]c2c1CN(C(=O)CCC(=O)c1ccc(F)cc1)CC2 | i
O=[S+]([O-])(c1cccc(C(F)(F)F)c1)N1CCc2nc(C3CC3)nc(-c3ccc(Cl)cc3)c2C1 | -11%
COc1cc(Cl)ccc1C(=O)N1C[C@@H](CO)[C@H](c2nc(C)no2)C1 | 2%
CC(C(=O)NCc1ccc(N2CCOCC2)cc1)C1CCOCC1 (configuration not stated) | 46%
Cc1cc2c(cc1C(=O)N1CCC(O)(C(=O)O)CC1)OCCO2 | -12%
N#Cc1cccc(-c2n[nH]c3c2CC(=O)N(Cc2ccccn2)C3)c1 | 18%[44.1 µM]
O=C1c2cc(N3CCOCC3)nc(-c3cccc(F)c3)c2CN1Cc1ccccc1 | -16%[44.1 µM]
CC(C)(C)CC(=O)N1C[C@@H]2C[C@H]1C(=O)Nc1ccccc1O2 | 42%[44.1 µM]
CCc1ccc(-n2c(=O)c3sc4ccccc4c3n(CC(=O)NC3CCCC3)c2=O)cc1 | i
COc1cc(-c2nc(-c3c(C)noc3C)cc3cc(C)oc23)ccn1 | 11µM*
COc1cccc(NC(=O)Cn2nc3c4ccccc4n(Cc4cccc(F)c4)cc-3c2=O)c1 | 41%
SMILES | Pf Dd2 growth
O=C(Cn1cccc1-c1nc(-c2ccccc2)no1)Nc1ccccc1Cl | 13%
Cc1cc(-c2cc3c(cn2)CN(Cc2ccc4[nH]ccc4c2)CCN3)ccn1 | -19%[44.1 µM]
Cc1nnnn1CCC(=O)Nc1nn(C)c2cccc(Oc3cccnc3)c12 | -12%
Cc1cccc(C)c1OCCCCn1c(C2CC(=O)N(c3ccc(F)cc3)C2)nc2ccccc21 (configuration not stated) | i
O=C(c1ccc(C(F)(F)F)cc1)N1CCC2(C1)C(=NC1CCCCC1)NC(=O)N2c1cc(F)cc(F)c1 (configuration not stated) | 8.9µM*
COCCc1nncn1C1CCN(C(=O)c2ccc(C(F)(F)F)cc2)CC1 | -2%
Cc1ccc(C(=O)Nc2cc(-c3cn4cccnc4n3)ccc2C)cc1C | -6%
C=CCN1CCN(C(=O)[C@@H]2Cc3c[nH]c4cccc(c34)[C@H](CC(C)C)N2)CC1 | 11µM*
Cc1ccc(OCC(O)Cn2c(=N)n(CCN3CCCCC3)c3ccccc32)cc1 (configuration not stated) | 2.8µM*
O=C(Nc1ccc2nc(SCC(=O)N3CCCC3)sc2c1)c1ccccc1 | -14%
O=C(/C=C/c1cn(CC(O)CN2CCCCCC2)c2ccccc12)c1ccc(Br)cc1 (configuration not stated) | 10µM*
COc1cc(Nc2nc(SCC(=O)c3ccc(Cl)c(Cl)c3)nc3ccccc23)cc(OC)c1 | -7%
Fc1cccc(-c2noc(-c3nc(-c4ccc5c(c4)OCO5)no3)n2)c1 | -21%
O=C1CC(c2ccccc2)N(C(=O)CNC(=O)C2CCCCC2)CCCCCN1 (configuration not stated) | -22%
Cc1ccc(C)c(NC(=O)CCc2nc(-c3ccc(C(C)(C)C)cc3)no2)c1 | 0%
CC1=C(C(=O)OCC2CCCCC2)C(c2ccc(F)cc2F)CC(=O)N1 (configuration not stated) | 1%
Cc1cccc(-c2ccc3c(c2)C(=O)N2CC[C@H](N)[C@H]2C(=O)N3)c1C | -8%[44.1 µM]
CCn1cc(C(=O)N2CCN(c3ccc(C)cc3)C(C)C2)c(=O)c2cc(S(=O)(=O)N3CCCC3)ccc21 (configuration not stated) | 20%
CCC(=O)C1=C(c2ccc(F)cc2)N(C(=O)CC)n2cnnc2S1 | 4.5µM*
O=C(Cc1c[nH]c2ncc(-c3cccnc3)cc12)NCc1ccccc1 | 5.6µM*
CCOc1ccc(CCNC(=O)C2CC(=O)N(CCc3ccc(OC)c(OC)c3)C2)cc1OCC (configuration not stated) | 19%
C[S+](=O)([O-])N1Cc2ccccc2OC2(CCN(C(=O)c3cccc4[nH]ccc34)CC2)C1 | -29%
N#Cc1cccc(CN2C3CCC2CN(C(=O)Nc2ccccc2F)C3)c1 | -3%
Cc1ccc(N2CC(NC(=O)c3ccccc3Br)CC2=O)cc1 (configuration not stated) | 17%
COc1cc(OC)c(NC(=O)COc2ccccc2-c2nnc(-c3ccccc3)o2)cc1Cl | 12%
SMILES | Pf Dd2 growth
Cc1ccc(CSc2cn(CC(=O)N3CCCCC3)c3ccccc23)cc1 | -19%
COc1ccc(C2(C(=O)N3CCC(n4cc(-c5nc(C)no5)nn4)CC3)CC2)cc1 | 3.2µM*
CC(=O)c1cccc(Nc2nc(-c3ccccc3Cl)nc3ccccc23)c1 | i
CC(C)(C)NC(=O)c1cnn2c(C(F)F)cc(-c3ccccc3)nc12 | -16%
O=C(NCCOCCn1c(=O)oc2ccccc21)Nc1ccc(F)cc1 | 3%
Cc1cccc(C)c1-n1ncc(C(=O)Nc2ccc3c(c2)OCO3)c1C1CCN(C(=O)OC(C)(C)C)CC1 | i
CNC(C)c1ccc(Oc2ccccc2)cc1 (configuration not stated) | 11µM*
CCO[C@H]1CN(C(=O)Cc2ccccc2OCc2ccccc2)C[C@@H]1O | 1%
Cc1cc(CN(C)c2cc(C3CC(N)C3)nc(N)n2)no1 (configuration not stated) | -5%
COc1ccc2nc3n(c2c1)[C@@H](CNCc1ccccc1)COC3 | 7.1µM*
Cc1cc(NC(=O)Nc2csc3c2CCCC3)ccc1Br | 13µM*
NCc1cn[nH]c1-c1ccccc1 | 7%
Cc1ccc(CNC(=O)c2ccc(NC(=O)c3cc4c(=O)[nH]c(C)cn4n3)cc2)cc1 | 4µM*
N#Cc1cccc(S(=O)(=O)Nc2cccn3ncnc23)c1 | -19%
